Where a name gives a salt, the structure may show the parent alone. ± gives the standard deviation of the averaged measurements.
Assays:
[1] = test system: Saccharomyces cerevisiae BY4741 SeMeCo community; assay: z-score of prototroph abundance vs DMSO median; higher = larger share of this subpopulation than in DMSO controls; details: 10 µM; 24 h; SM minimal medium; subpopulation (auxotrophy): Prototroph
Method in brief: (§1)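 Four plasmids, each restoring a single auxotrophy and encoding a distinct fluorescent protein, were carried by a Saccharomyces cerevisiae BY4741 community. After overnight growth to OD600 1.0 and dilution to 0.3, 70 µl per well was grown for 24 h in minimal SM medium on 384-well plates acoustically predosed with library drugs at 10 µM final. Following paraformaldehyde fixation, automated confocal microscopy was used, with single-auxotroph fluorescent strains defining thresholds and autofluorescence correction. Subpopulation abundance was then scored as a z-score against the vehicle-well median.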

[2] = test system: Saccharomyces cerevisiae BY4741 SeMeCo community; assay: z-score of subpopulation abundance vs DMSO median, subpopulation auxotrophic for M; higher = larger share of this subpopulation than in DMSO controls; details: 10 µM; 24 h; SM minimal medium; subpopulation (auxotrophy): M
Method in brief: as §1

[3] = test system: Saccharomyces cerevisiae BY4741 SeMeCo community; assay: z-score of subpopulation abundance vs DMSO median, subpopulation auxotrophic for L; higher = larger share of this subpopulation than in DMSO controls; details: 10 µM; 24 h; SM minimal medium; subpopulation (auxotrophy): L
Method in brief: as §1

[4] = test system: Saccharomyces cerevisiae BY4741 SeMeCo community; assay: z-score of subpopulation abundance vs DMSO median, subpopulation auxotrophic for U; higher = larger share of this subpopulation than in DMSO controls; details: 10 µM; 24 h; SM minimal medium; subpopulation (auxotrophy): U
Method in brief: as §1

[5] = test system: Saccharomyces cerevisiae BY4741 SeMeCo community; assay: z-score of subpopulation abundance vs DMSO median, subpopulation auxotrophic for H; higher = larger share of this subpopulation than in DMSO controls; details: 10 µM; 24 h; SM minimal medium; subpopulation (auxotrophy): H
Method in brief: as §1

[6] = test system: Saccharomyces cerevisiae BY4741 SeMeCo community; assay: z-score of subpopulation abundance vs DMSO median, subpopulation auxotrophic for LU; higher = larger share of this subpopulation than in DMSO controls; details: 10 µM; 24 h; SM minimal medium; subpopulation (auxotrophy): LU
Method in brief: as §1

[7] = test system: Saccharomyces cerevisiae BY4741 SeMeCo community; assay: z-score of subpopulation abundance vs DMSO median, subpopulation auxotrophic for HM; higher = larger share of this subpopulation than in DMSO controls; details: 10 µM; 24 h; SM minimal medium; subpopulation (auxotrophy): HM
Method in brief: as §1

[8] = test system: Saccharomyces cerevisiae BY4741 SeMeCo community; assay: z-score of subpopulation abundance vs DMSO median, subpopulation auxotrophic for HU; higher = larger share of this subpopulation than in DMSO controls; details: 10 µM; 24 h; SM minimal medium; subpopulation (auxotrophy): HU
Method in brief: as §1

[9] = test system: Saccharomyces cerevisiae BY4741 SeMeCo community; assay: z-score of subpopulation abundance vs DMSO median, subpopulation auxotrophic for UM; higher = larger share of this subpopulation than in DMSO controls; details: 10 µM; 24 h; SM minimal medium; subpopulation (auxotrophy): UM
Method in brief: as §1

[10] = test system: Saccharomyces cerevisiae BY4741 SeMeCo community; assay: z-score of subpopulation abundance vs DMSO median, subpopulation auxotrophic for HLU; higher = larger share of this subpopulation than in DMSO controls; details: 10 µM; 24 h; SM minimal medium; subpopulation (auxotrophy): HLU
Method in brief: as §1

[11] = test system: Saccharomyces cerevisiae BY4741 SeMeCo community; assay: z-score of subpopulation abundance vs DMSO median, subpopulation auxotrophic for HLM; higher = larger share of this subpopulation than in DMSO controls; details: 10 µM; 24 h; SM minimal medium; subpopulation (auxotrophy): HLM
Method in brief: as §1

[12] = test system: Saccharomyces cerevisiae BY4741 SeMeCo community; assay: z-score of subpopulation abundance vs DMSO median, subpopulation auxotrophic for HUM; higher = larger share of this subpopulation than in DMSO controls; details: 10 µM; 24 h; SM minimal medium; subpopulation (auxotrophy): HUM
Method in brief: as §1

[13] = test system: Saccharomyces cerevisiae BY4741 SeMeCo community; assay: z-score of subpopulation abundance vs DMSO median, subpopulation auxotrophic for LUM; higher = larger share of this subpopulation than in DMSO controls; details: 10 µM; 24 h; SM minimal medium; subpopulation (auxotrophy): LUM
Method in brief: as §1

[14] = test system: Saccharomyces cerevisiae BY4741 SeMeCo community; assay: z-score of subpopulation abundance vs DMSO median, subpopulation auxotrophic for LM; higher = larger share of this subpopulation than in DMSO controls; details: 10 µM; 24 h; SM minimal medium; subpopulation (auxotrophy): LM
Method in brief: as §1

[15] = test system: Saccharomyces cerevisiae BY4741 SeMeCo community; assay: z-score of subpopulation abundance vs DMSO median, subpopulation auxotrophic for HL; higher = larger share of this subpopulation than in DMSO controls; details: 10 µM; 24 h; SM minimal medium; subpopulation (auxotrophy): HL
Method in brief: as §1

[16] = test system: Saccharomyces cerevisiae BY4741 SeMeCo community; assay: z-score of subpopulation abundance vs DMSO median, subpopulation auxotrophic for HLUM; higher = larger share of this subpopulation than in DMSO controls; details: 10 µM; 24 h; SM minimal medium; subpopulation (auxotrophy): HLUM
Method in brief: as §1

[17] = test system: Saccharomyces cerevisiae BY4741 SeMeCo community; assay: mean cell size (pixel area) (pixels); higher = larger cells; details: 10 µM; 24 h; SM minimal medium
Method in brief: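 Mean cell pixel area per well was determined by automated confocal microscopy with Harmony analysis of paraformaldehyde-fixed cells. The cells, a Saccharomyces cerevisiae BY4741 community of four plasmids that each complement one auxotrophy and carry a fluorescent marker, were incubated for 24 h with drug at a final 10 µM in SM medium in 384-well plates. Numbers are averaged over 3 replicates. Same SeMeCo high-content imaging drug screen: Selleck FDA-approved drugs at 10 µM, 24 h in SM medium, 384-well plates, 3 replicates.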

| Compound | z-score of prototroph abundance [1] | z-score of subpopulation abundance [2] | z-score of subpopulation abundance [3] | z-score of subpopulation abundance [4] | z-score of subpopulation abundance [5] | z-score of subpopulation abundance [6] | z-score of subpopulation abundance [7] | z-score of subpopulation abundance [8] | z-score of subpopulation abundance [9] | z-score of subpopulation abundance [10] | z-score of subpopulation abundance [11] | z-score of subpopulation abundance [12] | z-score of subpopulation abundance [13] | z-score of subpopulation abundance [14] | z-score of subpopulation abundance [15] | z-score of subpopulation abundance [16] | mean cell size [17] |
| --- | --- | --- | --- | --- | --- | --- | --- | --- | --- | --- | --- | --- | --- | --- | --- | --- | --- |
| CC1=C(C(=O)OCCN(Cc2ccccc2)c2ccccc2)C(c2cccc([N+](=O)[O-])c2)C(P2(=O)OCC(C)(C)CO2)=C(C)N1 (centres undefined) [Efonidipine] | -1.56 | 0.03 | 0.97 | 0.34 | 1.79 | 1.04 | 1.87 | 1.86 | 0.8 | 1.2 | 1.02 | 1.54 | 2.5 | – | – | – | – |
| CCOC(=O)c1ccc(O)cc1 [Ethylparaben] | -1.38 | -0.6 | -0.33 | 1.83 | -0.25 | 0.65 | – | – | 1.66 | -0.25 | 0.26 | 0.44 | 0.63 | -0.67 | -0.54 | 1.8 | – |
| CC1=C(C(=O)O)N2C(=O)[C@@H](NC(=O)[C@H](N)c3ccccc3)[C@H]2SC1 [Cephalexin] | -0.14 | 1.37 | 0.02 | -1.02 | 0.56 | -0.21 | 1.28 | -0.74 | – | -0.6 | -0.53 | 0.41 | -0.42 | – | – | -0.42 | – |
| COc1ccc(C[C@H](N)C(=O)N[C@H]2[C@@H](O)[C@H](n3cnc4c(N(C)C)ncnc43)O[C@@H]2CO)cc1 [Puromycin 2HCl] | – | 0.81 | -0.61 | 0.92 | – | -0.06 | 0 | 0.15 | 1.61 | -0.44 | -0.12 | – | -0.39 | -0.47 | -0.16 | -0.22 | 12.5 ± 0.13 |
| Cc1nc2n(c(=O)c1CCN1CCC(c3noc4cc(F)ccc34)CC1)CCCC2 [Risperidone] | -0.99 | -0.08 | -0.44 | 0.56 | – | 0.52 | 0.48 | 0.99 | 0.87 | 0.19 | 0.11 | – | 0.14 | 0.47 | 0.49 | -0.21 | 12.3 ± 0.18 |
| c1cnc(N2CCN(Cc3ccc4c(c3)OCO4)CC2)nc1 [Piribedil] | -0.35 | 0.35 | 0.51 | 0.44 | 0.27 | 0.48 | 0.27 | -0.25 | -0.82 | 0.22 | 1.03 | – | 0.73 | 0.32 | 0.51 | -0.28 | 12.6 ± 0.18 |
| CN1CCCN=C1/C=C/c1cccc(O)c1 [Oxantel Pamoate] | 1.15 | 1.17 | -0.58 | -1.1 | 0.29 | -0.45 | -0.6 | -0.96 | -1.73 | -0.35 | -0.2 | – | -1.13 | -0.51 | -0.28 | -0.41 | 12.6 ± 0.29 |
| NCC[C@H](O)C(=O)N[C@@H]1C[C@H](N)[C@@H](O[C@H]2O[C@H](CN)[C@@H](O)[C@H](O)[C@H]2O)[C@H](O)[C@H]1O[C@H]1O[C@H](CO)[C@@H](O)[C@H](N)[C@H]1O [Amikacin hydrate] | 0.26 | -0.02 | 1.02 | -0.78 | -0.04 | -0.95 | -0.36 | -0.52 | -0.12 | -0.03 | 0.82 | – | -0.58 | 0.15 | – | 0.15 | 12.16 ± 0.089 |
| CCCCCc1ccc(C)cc1O [Amylmetacresol] | -0.1 | -0.65 | 0.4 | 0.39 | -0.64 | 0.24 | -0.5 | – | -0.13 | 0.35 | 0.52 | -0.2 | 0.11 | -0.71 | -0.02 | – | – |
| CCN(CC)CCOCCOC(=O)C1(c2ccccc2)CCCC1 [Pentoxyverine Citrate] | 0.37 | -0.67 | -0.03 | 0.17 | -0.71 | 0.06 | -0.96 | -0.94 | -0.39 | -0.39 | -0.05 | -1.14 | -0.26 | -0.24 | -0.72 | – | – |
| CCCCN(CCCC)CC(O)c1cc(Cl)cc2c1-c1ccc(Cl)cc1/C2=C/c1ccc(Cl)cc1 (centres undefined) [Lumefantrine] | -1 | -0.39 | -0.76 | 1.6 | 0.2 | 0.38 | – | 0.43 | – | -0.32 | -0.39 | 1.37 | 0.62 | – | -0.58 | – | – |
| CC(N)C12CC3CC(CC(C3)C1)C2 (centres undefined) [Rimantadine] | -1.12 | 0.39 | 0.04 | 0.97 | 0.34 | 0.71 | 0.19 | 1.15 | 1.1 | 0.68 | 0.47 | – | 0.08 | 0.09 | – | -0.32 | 12.5 ± 0.14 |
| O=C1[C@H]2CCCC[C@H]2C(=O)N1CCCCN1CCN(c2nsc3ccccc23)CC1 [Perospirone hydrochloride] | 0.14 | -0.63 | 0.16 | 0.1 | -0.14 | 0.24 | -0.27 | 0.13 | -0.02 | 0.2 | 0.02 | -0.23 | 0.12 | -0.76 | -0.17 | – | – |
| CCCCCC(=O)O[C@]1(C(C)=O)CC[C@H]2[C@@H]3CCC4=CC(=O)CC[C@]4(C)[C@H]3CC[C@@]21C [Hydroxyprogesterone caproate] | -1.13 | 0.22 | 1.21 | -0.21 | 1.49 | 0.72 | 1.31 | 1.19 | 0.42 | 0.62 | 0.65 | 1.38 | 1.15 | – | 1.2 | 0.74 | – |
| Cc1nccn1CC1CCc2c(c3ccccc3n2C)C1=O (centres undefined) [Ondansetron Hydrochloride Dihydrate] | 0.12 | 0.38 | -0.38 | 1.06 | -0.54 | -0.34 | -0.61 | – | 0.75 | -0.6 | -0.48 | 0.55 | – | – | – | -0.23 | – |
